Most compounds without a hit are left out; they make up all but 3.4% or so of the library.
PLC-beta3 inh = human PLC-beta3 inhibitors, primary screen, biochemical, fluorescence | Purified PLC-beta3, fluorogenic substrate | inhibition, % at 12.2 µM | hit rate 0.18% among 370,000 | AID 720704, 2013; in the data active = inhibition above about 11%;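 also: 0% = median of compound wells on plate and 100% = full blocker control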
HGIII-sPLA2 inh = human group III sPLA2 inhibitors, primary screen, biochemical, QFRET, BODIPY PC-A2 liposome substrate | Group 3 secretory phospholipase A2 (Homo sapiens), Q9NZ20 | QFRET BODIPY PC-A2 liposome hydrolysis, fluorescence | inhibition, % at 12.2 µM | hit rate 0.56% among 370,000 | AID 743126, 2013;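 active = inhibition above mean plus 3 SD of compounds lying within the high and low control bounds, cut at about 19% in these data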;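 also: 0% = median of test compound wells and 100% = no enzyme DMSO wells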
proKLK7 act = proKLK7 zymogen activators, primary screen, biochemical, fluorescence intensity. Kallikrein-7 (Homo sapiens), P49862. purified proKLK7, EDANS-DABCYL substrate fluorescence; 100% is mature enzyme control, 0% vehicle. activation, % at 7 µM. hit rate 0.9% among 370,000. AID 652039, 2013;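 active = activation above the mean of all tested compounds plus 3 SD, computed per campaign excluding outliers beyond control limits, cut at about 13% in these data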
Target sequence (P49862 whole entry, looked up): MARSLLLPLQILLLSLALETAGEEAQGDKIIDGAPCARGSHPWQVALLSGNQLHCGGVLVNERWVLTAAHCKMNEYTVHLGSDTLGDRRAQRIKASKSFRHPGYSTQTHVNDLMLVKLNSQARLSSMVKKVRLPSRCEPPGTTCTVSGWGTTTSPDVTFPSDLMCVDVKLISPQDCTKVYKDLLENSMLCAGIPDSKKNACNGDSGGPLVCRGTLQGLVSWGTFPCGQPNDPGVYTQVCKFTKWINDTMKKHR
PLCg1 inh = PLC-gamma1 enzyme inhibitors, primary screen, biochemical, fluorescence, purified enzyme; inhibition, % at 12.2 µM; fluorogenic substrate; 1-phosphatidylinositol 4,5-bisphosphate phosphodiesterase gamma-1 (Homo sapiens), P19174; AID 720700, 2013; hit rate 0.84% among 370,000
ADAM10 inh = human ADAM10 inhibitors, primary screen, biochemical, QFRET, HTS | Disintegrin and metalloproteinase domain-containing protein 10 (Homo sapiens), O14672 | recombinant ADAM10, EDANS/DABCYL FRET peptide cleavage, 3 h | inhibition, % at 7 µM | hit rate 0.62% among 370,000 | AID 720582, 2013;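 active = inhibition above a per-campaign cutoff equal to the mean of compounds falling between control-based bounds plus 3 SD, cut at about 20% in these data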;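 also: 0% = DMSO wells while the 100% control is not disclosed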
ADAM17 inh = ADAM17 inhibitors, primary screen, biochemical, QFRET; inhibition, % at 6.95 µM; Disintegrin and metalloproteinase domain-containing protein 17 (Homo sapiens), P78536; hit rate 0.83% among 370,000; recombinant ADAM17, EDANS/DABCYL FRET peptide cleavage;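 active = inhibition above the mean of compounds lying between control limits plus 3 SD, set per campaign, cut at about 8.5% in these data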;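 also: 0% = DMSO-only wells as the low control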
PLCgamma1 ctr = PLC-gamma1 enzyme inhibitors, counter-screen for PLC-beta3 inhibitor project, biochemical, fluorescence | shares compounds with PLCg1 inh | purified PLC-gamma1, fluorogenic substrate | inhibition, % at 12.3 µM | hit rate 3.1% among 3,300
PLCb3 confirm = PLC-beta3 inhibitor confirmation, biochemical, fluorescence, purified enzyme. shares compounds with PLCg1 inh. fluorogenic substrate fluorescence. inhibition, % at 12.3 µM. hit rate 1% among 3,300. AID 743261, 2014; in the data active = inhibition above about 11%
An asterisk follows results filed as active. Rule as the data show it, unless noted: active = inhibition above about 9.5%; inactive = the rest.

For Cn1c(O)c(C=NCc2ccco2)c(=O)n(C)c1=O the results were PLC-beta3 inh -2.1, HGIII-sPLA2 inh 3.8, proKLK7 act 0.3, PLCg1 inh -1.6, ADAM10 inh -1.0 and ADAM17 inh -4.9.
For CN(C)CP(=O)(O)CN(C)C=O the results were PLC-beta3 inh 12.4*, HGIII-sPLA2 inh 15.2, proKLK7 act 0.4, PLCg1 inh 7.7, ADAM10 inh 0.5, ADAM17 inh 2.2, PLCgamma1 ctr -1.4 and PLCb3 confirm 2.1.
Cc1cc(N2CCNC[C@H]2C)ccc1N1CCN[C@H](C)C1 was read as PLC-beta3 inh -0.6, HGIII-sPLA2 inh 2.1, proKLK7 act 0.3, PLCg1 inh 4.0, ADAM10 inh -2.5 and ADAM17 inh 4.0.
`Cc1cccc(C)c1-n1nnnc1C(c1ccnc2ccccc12)N1CCC2(CC1)C(=O)NCN2c1ccccc1` (centres undefined) gave PLC-beta3 inh 2.6, HGIII-sPLA2 inh -2.9, proKLK7 act 0.9, PLCg1 inh -0.4, ADAM10 inh -0.3 and ADAM17 inh 0.0.
For COC(=O)c1c(C)n(Cc2ccc3c(c2)OCO3)c2ccc(O)cc12 the results were PLC-beta3 inh -5.5, HGIII-sPLA2 inh -25.4, proKLK7 act 0.0, PLCg1 inh 11.5*, ADAM10 inh 15.0, ADAM17 inh 7.3, PLCgamma1 ctr -10.9 and PLCb3 confirm -12.4.
COC(=O)C1=C(c2ccccc2OCc2ccccc2)C[C@@H]2CC[C@H]1N2C(=O)NC1CCN(Cc2ccccc2)CC1 was read as PLC-beta3 inh 6.7, HGIII-sPLA2 inh -11.4, proKLK7 act 0.2, PLCg1 inh 7.3, ADAM10 inh 3.2 and ADAM17 inh 1.9.
`Cc1cc(Cl)nc(N)n1` gave PLC-beta3 inh 7.5, HGIII-sPLA2 inh -4.6, proKLK7 act 0.2, PLCg1 inh 12.6*, ADAM10 inh 4.1, ADAM17 inh 4.0, PLCgamma1 ctr -3.9 and PLCb3 confirm 2.7.
`CN1C(=O)C(c2ccccc2)C(=O)N(C)C1=O` gave PLC-beta3 inh -0.5, HGIII-sPLA2 inh -15.6, proKLK7 act 0.1, PLCg1 inh 4.8, ADAM10 inh 5.4 and ADAM17 inh 2.7.
`COC(=O)[C@]12OC[C@]34C([C@@H](O)[C@@H]1O)[C@]1(C)CC(=O)C(O)=C(C)[C@@H]1C[C@H]3OC(=O)[C@H](O)[C@@H]24` (some centres undefined) gave PLC-beta3 inh -0.8, HGIII-sPLA2 inh 8.4, proKLK7 act 0.7, PLCg1 inh -2.4, ADAM10 inh -2.0 and ADAM17 inh -3.6.
`CC(=NCc1ccco1)c1c(O)n(C)c(=O)n(C)c1=O` gave PLC-beta3 inh 4.1, HGIII-sPLA2 inh 7.5, proKLK7 act 0.4, PLCg1 inh 10.1*, ADAM10 inh -1.5, ADAM17 inh 0.9, PLCgamma1 ctr -2.3 and PLCb3 confirm -1.1.
`Cn1nnc(CC[N+](C)(C)C)n1` gave PLC-beta3 inh -0.9, HGIII-sPLA2 inh 7.5, proKLK7 act 0.3, PLCg1 inh -1.3, ADAM10 inh -3.9 and ADAM17 inh -4.4.
For Cc1oc(-c2ccccc2Cl)nc1CN1C(=O)CN=C(c2ccccc2)c2ccccc21 the results were PLC-beta3 inh 11.3*, HGIII-sPLA2 inh -2.2, proKLK7 act -0.3, PLCg1 inh 9.6*, ADAM10 inh 17.1, ADAM17 inh 0.6, PLCgamma1 ctr -5.8 and PLCb3 confirm -5.7.
S=P(c1ccccc1)(c1ccccc1)c1c[n+](Cc2ccccc2)c2ccccn12 was read as PLC-beta3 inh -0.7, HGIII-sPLA2 inh -8.6, PLCg1 inh -1.4, ADAM10 inh 1.6 and ADAM17 inh -2.0.
Screening CCN1C[C@]2(CO)CC[C@H](OC)[C@@]34C2[C@H](OC)[C@@](O)(C13)[C@@]1(O)C[C@H](OC)[C@H]2C[C@@H]4[C@@H]1[C@H]2OC returned PLC-beta3 inh -4.2, HGIII-sPLA2 inh -5.0, proKLK7 act 0.3, PLCg1 inh -1.5, ADAM10 inh 2.4 and ADAM17 inh -0.7.
For COC(=O)C1=CO[C@@H](C)[C@@H]2CN3CC[C@]4(C(=O)Nc5ccccc54)[C@@H]3C[C@H]12 the results were PLC-beta3 inh -5.5, HGIII-sPLA2 inh 3.8, proKLK7 act 0.8, PLCg1 inh -3.0, ADAM10 inh 1.5 and ADAM17 inh -4.3.
For CC(=O)CC(=O)C1C(=O)N(C)C(=O)N(C)C1=O the results were PLC-beta3 inh 3.3, HGIII-sPLA2 inh 10.5, proKLK7 act -0.4, PLCg1 inh 11.3*, ADAM10 inh 7.5, ADAM17 inh 1.7, PLCgamma1 ctr -2.5 and PLCb3 confirm 1.2.
For O=C1NC(=S)NC(=O)C1c1ccccc1 the results were PLC-beta3 inh -2.6, HGIII-sPLA2 inh 8.5, proKLK7 act -0.3, PLCg1 inh -2.5, ADAM10 inh -12.4 and ADAM17 inh -4.7.
For COc1ccc(-c2ccc3c(c2)CN(c2cccc(Cl)c2)Cc2cnnn2-3)cc1 the results were PLC-beta3 inh -4.5, HGIII-sPLA2 inh -4.5, proKLK7 act 2.0, PLCg1 inh 13.1*, ADAM10 inh -10.5, ADAM17 inh -1.2, PLCgamma1 ctr -4.0 and PLCb3 confirm -9.6.
`CCN1CCC2(CC1)NC(CO)(CO)CO2` gave PLC-beta3 inh 0.3, HGIII-sPLA2 inh 6.8, proKLK7 act -0.2, PLCg1 inh 10.6*, ADAM10 inh 5.7, ADAM17 inh 2.8, PLCgamma1 ctr -3.3 and PLCb3 confirm -1.4.
Screening O=C(C[N+]12CCC(CC1)C(CO)C2)c1ccc([N+](=O)[O-])cc1 (centres undefined) returned PLC-beta3 inh 0.2, HGIII-sPLA2 inh 3.6, proKLK7 act 0.1, PLCg1 inh 2.2, ADAM10 inh -4.3 and ADAM17 inh 0.1.
For COc1ccc(-c2ccc3c(c2)CN(CC(C)C)Cc2cnnn2-3)cc1 the results were PLC-beta3 inh -39.9, HGIII-sPLA2 inh -1.4, proKLK7 act -0.5, PLCg1 inh -28.8, ADAM10 inh -17.5 and ADAM17 inh -8.2.
`COC(=O)C1=C(c2cccc(OCc3ccccc3)c2)C[C@@H]2CC[C@H]1N2C(=O)NC1CCN(Cc2ccccc2)CC1` gave PLC-beta3 inh 2.3, HGIII-sPLA2 inh -17.8, proKLK7 act 0.9, PLCg1 inh 11.8*, ADAM10 inh -3.3, ADAM17 inh 0.7, PLCgamma1 ctr 1.4 and PLCb3 confirm 4.0.

Source: PubChem BioAssay
